Results filed as inconclusive are left out. Activity calls are given as the source filed them. Unless noted, calls come from the whole dose curve; as a rule, active = well fitted curve in the direction sought with a large enough effect in the repeat runs; inconclusive = weak or mixed curves; inactive = no such curve, though single readings can be large; an effect the other way counts as inactive or inconclusive.
Assays:
[1] = qHTS assay to identify small molecule antagonists of the TGF-beta/Smad signaling pathway - cell viability counter screen (AID 1346824); note: nearly all actives have a fitted effect of over 50% in size
Procedure, shortened: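 SBE-bla HEK 293T cells, incubated overnight, then compound plus 0.25 ng/mL TGF-beta1 (stock added) for 5 hr at 37 C. Viability was read in the same wells by CellTiter-Glo luminescence after 30 min at room temperature.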

[2] = qHTS assay to identify small molecule agonists of the TGF-beta/Smad signaling pathway - cell viability counter screen (AID 1346829); note: top concentration of the series differs between compounds; nearly all actives have a fitted effect of over 45% in size
Procedure, shortened: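 CellTiter-Glo luminescence readout; SBE-bla HEK 293T cells, overnight plating, compound 5 hr at 37 C/5% CO2, then bla substrate 2 hr RT, then CellTiter-Glo 30 min RT.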

[3] = qHTS assay to identify small molecule agonists of the TGF-beta/Smad signaling pathway (AID 1346859; active = well fitted activation curve with a large enough effect in the signal ratio in the repeat runs, not every such curve was filed as active; the % refers to the signal ratio; note: series mostly up to about 77 µM)
Procedure, shortened: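 Reporter line: HEK 293T with stably integrated SBE-controlled beta-lactamase. Compound exposure lasts 5 hr at 37 C and 5% CO2; substrate loading follows for 2 hr at room temperature, with emission read at 460 and 530 nm.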

[4] = biological target: Thyrotropin-releasing hormone receptor (Homo sapiens) (UniProt P34981); test: qHTS assay to identify small molecule antagonists of the thyrotropin-releasing hormone receptor (TRHR) signaling pathway (AID 1346877; active = well fitted inhibition curve with a large enough effect in the repeat runs, not every such curve was filed as active; note: series mostly up to about 51 µM)
Sequence of Thyrotropin-releasing hormone receptor (Homo sapiens) (P34981 whole entry, looked up): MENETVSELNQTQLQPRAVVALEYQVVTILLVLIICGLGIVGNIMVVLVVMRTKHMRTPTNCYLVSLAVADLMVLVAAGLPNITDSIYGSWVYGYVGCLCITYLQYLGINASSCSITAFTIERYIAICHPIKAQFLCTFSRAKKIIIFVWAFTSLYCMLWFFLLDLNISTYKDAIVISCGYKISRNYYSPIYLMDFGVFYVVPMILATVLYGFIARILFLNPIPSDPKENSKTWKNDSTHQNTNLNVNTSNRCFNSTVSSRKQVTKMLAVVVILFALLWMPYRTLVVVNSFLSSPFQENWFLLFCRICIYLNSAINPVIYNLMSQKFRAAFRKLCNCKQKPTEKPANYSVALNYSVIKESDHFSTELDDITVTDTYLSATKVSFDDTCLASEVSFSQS
Procedure, shortened: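 TRHR-expressing HEK293 cells were seeded, cultured 18 h at 37 °C, then loaded with calcium dye for 2 h. Compounds were pre-incubated 5 min at room temperature before 1 nM TRH (final) was added, and kinetic fluorescence was recorded for 3 min.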

[5] = Human pregnane X receptor (PXR) small molecule agonists, qHTS cell viability counter screen (AID 1346977); note: nearly all actives have a fitted effect of over 50% in size
Procedure, shortened: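 Cytotoxicity counter screen run in the same wells as the PXR luciferase assay, using PXR-Luc HepG2 cells in charcoal-stripped serum medium. Viability: CellTiter-Fluor fluorescence after 24hr compound treatment.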

[6] = Caspase-3/7 induction in HepG2 cells by small molecules, qHTS assay (AID 1346978); note: nearly all actives have a fitted effect of over 15% in size
Procedure, shortened: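 Wild-type HepG2 cells, 2,000/well, settled 5 hr at 37 C and 5% CO2, then compound-treated for 17 hr; caspase-3/7 activity read by luminescent Caspase-Glo 3/7 after 30 min at room temperature.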

[7] = Caspase-3/7 induction in CHO-K1 cells by small molecules, qHTS cell viability counter screen (AID 1346979); note: nearly all actives have a fitted effect of over 35% in size
Procedure, shortened: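 Cytotoxicity counter screen run in parallel with the caspase-3/7 assay: CHO-K1 cells, 16hr compound treatment at 37C, then CellTiter-Fluor for 1hr before fluorescence reading.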

[8] = Caspase-3/7 induction in CHO-K1 cells by small molecules, qHTS assay (AID 1346980); note: nearly all actives have a fitted effect of over 15% in size
Procedure, shortened: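 Wild-type CHO-K1 cells exposed to compounds for 17hr at 37 C, 5% CO2. Caspase-3/7 activity then measured by Caspase-Glo 3/7 luminescence after 30min at room temperature.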

[9] = Caspase-3/7 induction in HepG2 cells by small molecules, qHTS cell viability counter screen (AID 1346981); note: series mostly up to about 92 µM; nearly all actives have a fitted effect of over 30% in size
Procedure, shortened: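 Wild-type HepG2 cells (2,000/well) were allowed to settle for 5 hr at 37 C, 5% CO2, then dosed with compounds in DMSO by pin transfer. After 16 hr at 37 C, CellTiter-Fluor was added and fluorescence read 1 hr later.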

[10] = biological target: Nuclear receptor subfamily 1 group I member 2 (Homo sapiens) (UniProt O75469); test: Human pregnane X receptor (PXR) small molecule agonists, qHTS assay (AID 1346982); note: nearly all actives have a fitted effect of over 35% in size; note: potency is the fitted concentration of half-maximal effect
Sequence of Nuclear receptor subfamily 1 group I member 2 (Homo sapiens) (O75469 whole entry, looked up): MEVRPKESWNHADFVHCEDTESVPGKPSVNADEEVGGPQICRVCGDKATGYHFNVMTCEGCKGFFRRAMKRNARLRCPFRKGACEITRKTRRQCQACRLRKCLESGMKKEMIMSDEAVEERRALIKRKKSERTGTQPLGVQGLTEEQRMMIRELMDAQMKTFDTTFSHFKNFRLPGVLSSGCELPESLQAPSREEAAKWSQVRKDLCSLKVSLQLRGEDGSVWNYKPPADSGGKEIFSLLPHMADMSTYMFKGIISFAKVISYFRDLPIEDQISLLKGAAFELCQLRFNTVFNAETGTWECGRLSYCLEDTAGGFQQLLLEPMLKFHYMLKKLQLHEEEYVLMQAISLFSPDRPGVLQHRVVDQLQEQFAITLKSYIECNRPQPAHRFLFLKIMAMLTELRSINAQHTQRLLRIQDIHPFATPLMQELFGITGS
Procedure, shortened: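 PXR-Luc HepG2 cells (CYP3A4 promoter-driven luciferase) were seeded in medium with 5% charcoal-stripped FBS, left 5 hr at 37 C, then exposed to compounds in DMSO for 24 hr. Luminescence was read after ONE-Glo addition.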

[11] = biological target: Cytochrome P450 2C19 (Homo sapiens) (UniProt P33261); test: Cytochrome P450 Family 2 Subfamily C Member 19 (CYP2C19) small molecule antagonists: luciferase reporter qHTS assay (AID 1671197); note: series mostly up to about 120 µM; nearly all actives have a fitted effect of over 65% in size
Sequence of Cytochrome P450 2C19 (Homo sapiens) (P33261 whole entry, looked up): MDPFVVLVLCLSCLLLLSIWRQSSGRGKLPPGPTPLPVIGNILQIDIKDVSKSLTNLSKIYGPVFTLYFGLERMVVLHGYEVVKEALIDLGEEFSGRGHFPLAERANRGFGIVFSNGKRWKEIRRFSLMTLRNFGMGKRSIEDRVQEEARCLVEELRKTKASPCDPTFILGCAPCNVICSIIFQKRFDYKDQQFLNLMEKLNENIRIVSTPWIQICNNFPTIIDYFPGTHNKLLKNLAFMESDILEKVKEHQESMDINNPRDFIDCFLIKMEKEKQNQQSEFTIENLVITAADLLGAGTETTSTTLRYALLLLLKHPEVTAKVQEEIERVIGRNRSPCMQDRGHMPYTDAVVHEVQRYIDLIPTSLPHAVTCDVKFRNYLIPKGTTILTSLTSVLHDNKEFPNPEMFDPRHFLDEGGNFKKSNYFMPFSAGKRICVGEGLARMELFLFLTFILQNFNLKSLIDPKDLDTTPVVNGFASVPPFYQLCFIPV
Procedure, shortened: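 Enzyme-substrate mix with proluciferin substrate (P450-Glo CYP2C19 system) preincubated with compounds 10 min at room temperature; NADPH regeneration solution added, 37C for 1 h; detection reagent stops reaction, luminescence read after 20 min. Ketoconazole positive control.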

[12] = biological target: Cytochrome P450 2C9 (Homo sapiens) (UniProt P11712); test: Cytochrome P450 Family 2 Subfamily C Member 9 (CYP2C9) small molecule antagonists: luciferase reporter qHTS assay (AID 1671198); note: series mostly up to about 120 µM; nearly all actives have a fitted effect of over 50% in size
Sequence of Cytochrome P450 2C9 (Homo sapiens) (P11712 whole entry, looked up): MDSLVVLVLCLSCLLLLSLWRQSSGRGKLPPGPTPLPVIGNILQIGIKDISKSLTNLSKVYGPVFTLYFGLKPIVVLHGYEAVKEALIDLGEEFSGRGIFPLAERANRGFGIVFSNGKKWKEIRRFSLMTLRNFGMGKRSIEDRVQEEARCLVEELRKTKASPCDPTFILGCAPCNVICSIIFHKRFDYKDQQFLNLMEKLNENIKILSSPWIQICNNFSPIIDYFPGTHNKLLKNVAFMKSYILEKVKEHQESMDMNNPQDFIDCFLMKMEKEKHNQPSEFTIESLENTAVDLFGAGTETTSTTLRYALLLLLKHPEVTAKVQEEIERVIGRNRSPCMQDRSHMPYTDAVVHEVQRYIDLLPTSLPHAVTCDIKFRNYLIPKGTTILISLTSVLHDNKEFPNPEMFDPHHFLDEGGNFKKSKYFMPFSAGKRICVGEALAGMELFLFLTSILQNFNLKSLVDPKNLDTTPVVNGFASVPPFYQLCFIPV
Procedure, shortened: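 P450-Glo proluciferin substrate with CYP2C9 enzyme; 10 min RT preincubation, then NADPH regeneration 1 h at 37C; luciferin detection reagent 20 min RT, luminescence in relative luminescence units.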

[13] = biological target: Voltage-gated inwardly rectifying potassium channel KCNH2 (Homo sapiens) (UniProt Q12809); test: Human Ether-a-go-go-Related Gene (hERG) channel small molecule antagonists: fluorescence cell-based qHTS assay (AID 1671200);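 note: hERG-expressing U2OS cells given a thallium stimulus after FluxOR II dye loading; series mostly up to about 77 µM; nearly all actives have a fitted effect of over 50% in size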
Sequence of Voltage-gated inwardly rectifying potassium channel KCNH2 (Homo sapiens) (Q12809 whole entry, looked up): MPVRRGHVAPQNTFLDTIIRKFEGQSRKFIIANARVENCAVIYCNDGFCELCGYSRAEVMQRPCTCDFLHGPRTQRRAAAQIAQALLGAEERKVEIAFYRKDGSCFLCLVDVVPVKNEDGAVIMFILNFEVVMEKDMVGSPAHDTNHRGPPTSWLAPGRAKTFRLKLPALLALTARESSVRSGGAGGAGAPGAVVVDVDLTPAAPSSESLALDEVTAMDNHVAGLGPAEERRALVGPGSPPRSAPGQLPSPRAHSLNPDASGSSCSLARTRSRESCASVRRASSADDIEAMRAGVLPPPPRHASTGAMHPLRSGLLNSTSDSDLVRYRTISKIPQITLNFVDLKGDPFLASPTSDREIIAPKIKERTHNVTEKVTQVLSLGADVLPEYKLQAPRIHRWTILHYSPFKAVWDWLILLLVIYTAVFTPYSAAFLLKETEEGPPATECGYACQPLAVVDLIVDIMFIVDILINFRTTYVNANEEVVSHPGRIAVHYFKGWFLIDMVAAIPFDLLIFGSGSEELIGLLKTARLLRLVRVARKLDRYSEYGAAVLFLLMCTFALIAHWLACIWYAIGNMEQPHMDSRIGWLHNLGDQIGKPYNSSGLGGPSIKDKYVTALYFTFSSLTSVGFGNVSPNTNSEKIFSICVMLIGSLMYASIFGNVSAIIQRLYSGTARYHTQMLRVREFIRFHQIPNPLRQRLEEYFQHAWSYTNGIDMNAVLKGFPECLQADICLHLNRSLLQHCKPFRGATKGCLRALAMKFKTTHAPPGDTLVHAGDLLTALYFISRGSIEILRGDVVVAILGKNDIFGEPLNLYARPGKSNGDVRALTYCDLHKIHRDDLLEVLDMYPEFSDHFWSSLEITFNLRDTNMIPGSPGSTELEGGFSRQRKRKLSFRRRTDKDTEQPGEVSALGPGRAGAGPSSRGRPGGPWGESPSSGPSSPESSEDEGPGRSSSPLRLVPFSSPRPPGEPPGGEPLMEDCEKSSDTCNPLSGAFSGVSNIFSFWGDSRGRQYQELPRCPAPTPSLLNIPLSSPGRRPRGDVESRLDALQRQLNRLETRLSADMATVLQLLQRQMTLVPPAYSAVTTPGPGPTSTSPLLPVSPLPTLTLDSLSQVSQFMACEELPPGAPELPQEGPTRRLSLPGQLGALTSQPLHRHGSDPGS
Procedure, shortened: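 Fluorescence at 540 nm emission (480 nm excitation) was recorded kinetically for 2 min at 1-second intervals once the thallium-containing stimulus reached cells previously loaded with FluxOR II dye.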

[14] = biological target: Cytochrome P450 3A4 (Homo sapiens) (UniProt P08684); test: Cytochrome P450 Family 3 Subfamily A Member 4 (CYP3A4) small molecule antagonists: luciferase reporter qHTS assay (AID 1671201)
Sequence of Cytochrome P450 3A4 (Homo sapiens) (P08684 whole entry, looked up): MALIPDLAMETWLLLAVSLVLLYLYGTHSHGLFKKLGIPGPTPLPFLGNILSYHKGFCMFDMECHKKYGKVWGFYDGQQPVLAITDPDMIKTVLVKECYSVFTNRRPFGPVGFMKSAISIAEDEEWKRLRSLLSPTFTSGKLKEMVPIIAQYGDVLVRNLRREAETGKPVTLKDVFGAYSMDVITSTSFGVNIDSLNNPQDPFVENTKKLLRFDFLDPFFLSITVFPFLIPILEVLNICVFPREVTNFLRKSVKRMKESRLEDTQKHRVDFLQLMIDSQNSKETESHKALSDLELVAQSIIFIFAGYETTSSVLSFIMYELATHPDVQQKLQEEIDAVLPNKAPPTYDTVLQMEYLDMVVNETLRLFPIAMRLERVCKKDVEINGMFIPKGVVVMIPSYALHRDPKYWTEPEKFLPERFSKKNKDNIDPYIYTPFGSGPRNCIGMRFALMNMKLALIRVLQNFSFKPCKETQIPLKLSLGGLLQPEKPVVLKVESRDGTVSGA
Procedure, shortened: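 qHTS, 1536-well. CYP3A4 + proluciferin substrate, cpd 10 min RT → NADPH regen 1 h RT → detection reagent 20 min → luminescence (RLU). Ketoconazole positive control.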

[15] = biological target: Nuclear receptor subfamily 1 group I member 2 (Rattus norvegicus) (UniProt Q9R1A7); test: Rat pregnane X receptor (rPXR) activation by small molecules, qHTS assay (AID 1346983); details: rPXR luciferase reporter cells, One-Glo luminescence, 24 h; stronger effect = higher value; note: nearly all actives have a fitted effect of over 20% in size
Sequence of Nuclear receptor subfamily 1 group I member 2 (Rattus norvegicus) (Q9R1A7 whole entry, looked up): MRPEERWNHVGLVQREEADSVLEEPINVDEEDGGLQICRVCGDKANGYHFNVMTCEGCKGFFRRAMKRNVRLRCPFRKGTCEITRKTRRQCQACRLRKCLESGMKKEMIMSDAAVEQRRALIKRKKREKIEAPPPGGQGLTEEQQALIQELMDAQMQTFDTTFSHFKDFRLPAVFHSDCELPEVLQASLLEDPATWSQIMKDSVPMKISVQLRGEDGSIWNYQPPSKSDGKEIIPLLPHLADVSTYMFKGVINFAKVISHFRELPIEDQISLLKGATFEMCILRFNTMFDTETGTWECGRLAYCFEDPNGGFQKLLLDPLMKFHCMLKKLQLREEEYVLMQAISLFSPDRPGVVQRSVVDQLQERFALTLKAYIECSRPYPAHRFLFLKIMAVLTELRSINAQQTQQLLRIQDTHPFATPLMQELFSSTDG
Procedure, shortened: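 Cell-based rPXR activation assay: rPXR cells, 2,000 per well, rested 5hr at 37 C, then exposed to compounds in DMSO for 24 hr at 37 C. Luciferase activity read by One-Glo luminescence after 30 min at room temperature.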

[16] = biological target: Nuclear receptor subfamily 1 group I member 2 (Homo sapiens) (UniProt O75469); test: CYP3A4 induction through human pregnane X receptor (PXR) by small molecules, qHTS assay (AID 1346984); note: nearly all actives have a fitted effect of over 40% in size
Procedure, shortened: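 DPX-2 cells (HepG2 co-transfected with PXR and CYP3A4 promoter-luciferase) treated with compounds 24 h at 37C; luciferin-IPA CYP3A4 substrate 3uM final added for 3 h, then One-Glo; luminescence read. qHTS format.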

[17] = biological target: Nuclear receptor subfamily 1 group I member 2 (Homo sapiens) (UniProt O75469); test: Human pregnane X receptor (PXR) activation by small molecules, qHTS assay (AID 1346985); note: nearly all actives have a fitted effect of over 40% in size
Procedure, shortened: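 DPX-2 cells (HepG2 co-transfected with a PXR response element and a CYP3A4-promoter luciferase construct) were seeded at 2,000 per well, rested 5 hr at 37C, then exposed to DMSO-dissolved compounds for 24 hr. Activation was read as luciferase luminescence.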

[18] = biological target: Cytochrome P450 2D6 (Homo sapiens) (UniProt P10635); test: Cytochrome P450 Family 2 Subfamily D Member 6 (CYP2D6) small molecule antagonists: luciferase reporter qHTS assay (AID 1671196)
Sequence of Cytochrome P450 2D6 (Homo sapiens) (P10635 whole entry, looked up): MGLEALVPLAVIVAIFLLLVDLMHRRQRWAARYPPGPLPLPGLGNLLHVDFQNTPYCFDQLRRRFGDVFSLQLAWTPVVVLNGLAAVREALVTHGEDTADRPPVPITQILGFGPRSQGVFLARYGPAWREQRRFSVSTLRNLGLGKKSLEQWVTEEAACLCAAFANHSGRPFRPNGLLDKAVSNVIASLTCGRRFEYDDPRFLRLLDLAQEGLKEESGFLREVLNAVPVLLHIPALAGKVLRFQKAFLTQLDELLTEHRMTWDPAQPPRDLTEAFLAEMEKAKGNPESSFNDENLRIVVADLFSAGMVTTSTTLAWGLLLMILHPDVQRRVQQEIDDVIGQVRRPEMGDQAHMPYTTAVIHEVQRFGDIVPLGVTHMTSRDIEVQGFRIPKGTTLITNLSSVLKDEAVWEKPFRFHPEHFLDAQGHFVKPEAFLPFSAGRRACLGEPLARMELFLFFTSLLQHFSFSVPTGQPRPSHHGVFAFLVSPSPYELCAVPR
Procedure, shortened: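 CYP2D6 enzyme–substrate mix was held with compound for 10 min at room temperature, then NADPH regeneration solution was added and the reaction ran 1 h at room temperature. Luciferin product was detected by luminescence after 20 min with detection reagent.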

[19] = biological target: Cytochrome P450 1A2 (Homo sapiens) (UniProt P05177); test: Cytochrome P450 Family 1 Subfamily A Member 2 (CYP1A2) small molecule antagonists: luciferase reporter qHTS assay (AID 1671199); note: nearly all actives have a fitted effect of over 50% in size; note: potency is the fitted concentration of half-maximal effect; for activity change, negative = inhibition: series mostly up to about 120 µM
Sequence of Cytochrome P450 1A2 (Homo sapiens) (P05177 whole entry, looked up): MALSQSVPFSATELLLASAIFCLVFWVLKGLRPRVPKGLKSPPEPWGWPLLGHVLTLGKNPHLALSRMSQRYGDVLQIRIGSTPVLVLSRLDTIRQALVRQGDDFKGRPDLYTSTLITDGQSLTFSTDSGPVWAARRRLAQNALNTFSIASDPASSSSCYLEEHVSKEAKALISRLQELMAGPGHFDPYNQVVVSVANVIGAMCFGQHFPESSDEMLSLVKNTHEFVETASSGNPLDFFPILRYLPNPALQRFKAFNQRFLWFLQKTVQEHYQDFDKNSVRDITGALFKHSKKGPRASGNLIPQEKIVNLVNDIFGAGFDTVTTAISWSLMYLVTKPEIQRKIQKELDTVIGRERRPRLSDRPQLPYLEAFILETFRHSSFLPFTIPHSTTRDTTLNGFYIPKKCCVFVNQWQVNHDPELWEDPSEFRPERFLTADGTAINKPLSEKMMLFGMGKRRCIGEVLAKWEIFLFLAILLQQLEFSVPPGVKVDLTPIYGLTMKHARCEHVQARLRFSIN
Procedure, shortened: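 Human CYP1A2 activity measured with a P450-Glo proluciferin substrate; compounds in DMSO preincubated 10 min at room temperature with enzyme-substrate mix, then NADPH regeneration system added for 1 h. Luciferin detection reagent, 20 min, luminescence read.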

[20] = biological target: Thyrotropin-releasing hormone receptor (Homo sapiens) (UniProt P34981); test: qHTS assay to identify small molecule agonists of the thyrotropin-releasing hormone receptor (TRHR) signaling pathway (AID 1346891; calls by dose curve; note: series mostly up to about 58 µM)
Procedure, shortened: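 Cells: TRHR-Hek293, seeded and incubated 18 h. Dye loading: 2 h at 37 °C. Compound added from DMSO stock by pin tool. Read-out: kinetic calcium fluorescence over 3 min.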
% is set by controls: 0 for no effect and ±100 for the full control effect.

CCCCCCCCCCOC(C)=O
inactive: outcome [1] | outcome [2] | outcome [3] | outcome [4] | outcome [5] | outcome [6] | Potency [7] | outcome [8] | outcome [9] | Potency [10] | Potency [11] | Potency [12] | Potency [13] | Potency [14]

N[C@@H](CSCCCO)C(=O)O
inactive: viability change, negative = cytotoxic [1] -0.153% [at 15.8 µM] | activity change, negative = cytotoxicity [2] 6.47% [at 15.8 µM] | activation [3] 6.83% [at 15.8 µM] | activity, negative = inhibition [4] -0.484% [at 10.5 µM] | activity change, negative = cytotoxicity [5] 9.45% [at 19 µM] | activity change, negative = cytotoxicity [7] 1.3% [at 19 µM] | caspase-3/7 activation [8] 0.125% [at 19 µM] | activity change, negative = cytotoxicity [9] -2.1% [at 19 µM] | activation [10] -4.99% [at 19 µM] | max activation [15] -2.52% | Potency [16] | Potency [17] | activity change, negative = inhibition [18] -4.36% [at 23.6 µM] | activity change, negative = inhibition [11] 3.16% [at 23.6 µM] | activity change, negative = inhibition [12] 4.77% [at 23.6 µM] | activity change, negative = inhibition [19] 12.2% [at 23.6 µM] | activity change, negative = inhibition [13] 17.6% [at 15.8 µM] | activity change, negative = inhibition [14] 15.6% [at 23.6 µM]

CC(=O)CCc1ccc(OC(C)=O)cc1
active: Potency [19] 31.7 µM
inactive: outcome [1] | outcome [2] | outcome [3] | outcome [4] | outcome [5] | outcome [6] | Potency [7] | outcome [8] | outcome [9] | Potency [10] | Potency [13]

CCCCCCCCCCCCCCCCCCOCCO
inactive: viability change, negative = cytotoxic [1] -1.95% [at 15.8 µM] | activity change, negative = cytotoxicity [2] -6.94% [at 15.8 µM] | activation [3] -0.657% [at 15.8 µM] | activity, negative = inhibition [4] 2.83% [at 10.5 µM] | activation [20] -0.279% [at 11.8 µM] | activity change, negative = cytotoxicity [5] 5.85% [at 19 µM] | activity change, negative = cytotoxicity [7] -0.155% [at 19 µM] | caspase-3/7 activation [8] -1.25% [at 19 µM] | activity change, negative = cytotoxicity [9] 7.52% [at 19 µM] | activation [10] 0.259% [at 19 µM] | activity change, negative = inhibition [18] -7.3% [at 23.6 µM] | activity change, negative = inhibition [11] 7.26% [at 23.6 µM] | activity change, negative = inhibition [12] -10.3% [at 23.6 µM] | activity change, negative = inhibition [13] 3.84% [at 15.8 µM] | activity change, negative = inhibition [14] 11.9% [at 23.6 µM]

COc1cc2c(cc1OC)CN(C(=O)[C@H](C)N[C@@H](CCc1ccccc1)C(=O)O)[C@H](C(=O)O)C2
inactive: outcome [1] | outcome [2] | outcome [3] | outcome [4] | outcome [5] | outcome [6] | Potency [7] | outcome [8] | outcome [9] | Potency [10] | Potency [11] | Potency [12] | Potency [13]

COc1cc2c(cc1OC)C(=O)C(CC1CCN(Cc3ccccc3)CC1)C2 (stereo not given)
inactive: outcome [1] | outcome [2] | outcome [3] | outcome [4] | outcome [20] | outcome [6] | Potency [7] | outcome [8] | Potency [10]

CC(C)[C@H]1CC[C@H](C)C[C@@H]1O
active: Potency [10] 55.4 µM
inactive: outcome [1] | outcome [2] | outcome [3] | outcome [4] | outcome [20] | outcome [5] | Potency [7] | outcome [8] | Potency [18] | Potency [11] | Potency [12] | Potency [13] | Potency [14]

— PubChem BioAssay (Tox21)
